# Rows were chosen to be rich in hits. Some 6% of all compounds tested hit in one or more screens of this group.
# DRD3 antagonist: D3 dopamine receptor (human) antagonism. D3R cells, DiscoveRx beta-arrestin luminescence, antagonist mode; hits give low values. max response, negative = inhibition, %. actives 2.5% (n = 360,000). AID 652054; in the data active = max response below about -50%; inconclusive = no clear call, values can overlap the other calls; also: % is scaled to controls: 0 for no effect and ±100 for the full control effect
#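 Cells expressing the human receptor were seeded at 1500 cells/well, incubated overnight at 37 degrees C in 5% CO2, then exposed to library compounds with dopamine controls for 90 minutes at 37 degrees C before luminescent detection.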
# D1 ag: human D1 receptor agonism. actives 1% (n = 360,000). P21728. HEK293 T-REx D1 cells, calcium flux, agonist mode. activation, % at 2 µM; in the data active = activation above about 30%; also: 0% is about no effect
# Target sequence (P21728 whole entry, looked up): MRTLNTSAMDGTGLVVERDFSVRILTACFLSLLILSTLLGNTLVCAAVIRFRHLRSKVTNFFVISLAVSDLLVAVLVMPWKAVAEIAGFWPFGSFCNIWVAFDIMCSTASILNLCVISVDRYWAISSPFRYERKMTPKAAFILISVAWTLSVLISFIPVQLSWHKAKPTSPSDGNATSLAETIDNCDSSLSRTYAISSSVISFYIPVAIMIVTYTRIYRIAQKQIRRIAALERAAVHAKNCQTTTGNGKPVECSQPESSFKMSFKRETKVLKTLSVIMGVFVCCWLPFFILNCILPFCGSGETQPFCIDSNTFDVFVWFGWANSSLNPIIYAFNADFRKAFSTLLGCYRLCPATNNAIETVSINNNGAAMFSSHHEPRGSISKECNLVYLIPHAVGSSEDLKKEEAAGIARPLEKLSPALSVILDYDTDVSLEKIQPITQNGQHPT
#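 Tetracycline-induced HEK293 TREx D1 cells, force-coupled to calcium signalling, were dye-loaded with a no-wash calcium kit. Compound was pin-added after a 10 s baseline. Fluorescence was read kinetically at 1 cycle/s for 180 s, with calcium rises flagged as agonism.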
# D1 antag: antagonists of human D1 dopamine receptor | P21728 | HEK293 TREx D1 cells, calcium flux, dopamine EC80; hits give low values | activity change, negative = inhibition, % at 10 µM | actives 3.2% (n = 360,000) | AID 504652; in the data active = activity change below about -30%; also: % is scaled to controls: 0 for no effect and ±100 for the full control effect
#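 Inducible Hek293 Trex D1 cells (tetracycline, overnight, 30 C). Calcium dye 30–90 min RT. Antagonist mode: EC80 dopamine added after 180 s compound read.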
# DRD3 agonist: D3 dopamine receptor (human) agonism; D3R DiscoveRx beta-arrestin cells, luminescence, 90 min; actives 0.58% (n = 410,000); AID 652048; max activation, %; P35462; in the data active = max activation above about 30%; also: 0% is about no effect
#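 Cells at 1500/well, incubated overnight, then treated with pinned compounds (dopamine as control) for 90 min at 37 degrees C. DiscoveRx reagent added for 30 - 60 minutes at room temperature; luminescence read.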
# D1 potentiator: potentiators of human D1 dopamine receptor | P21728 | actives 0.036% (n = 360,000) | HEK293 TREx D1 cells, calcium flux, dopamine EC20 potentiation | AID 504651 | potentiation, % at 10 µM; in the data active = potentiation above about 30%; also: 0% is about no effect
# BCR signal inh: blocks chronic active B-cell receptor signaling. AID 493014. actives 0.05% (n = 340,000). Potency, µM (top dose mostly 46.1 µM), inactives show at the top dose activity change, negative = inhibition, actives largely listed as inhibitors. ABC-DLBCL IkBa-CBG/CBR reporter, luminescence ratio, 4 h; active = well fitted inhibition curve with a large enough effect in the signal ratio, with a control signal flat, not every such curve was filed as active; inconclusive = small, poorly fitted or top-dose-only effect, or effect the other way, or a change in a side signal; the % refers to the signal ratio;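 also: potency is read from the fitted curve at half-maximal effect; plate controls were basal doxycycline-induced cells for no effect and cells given 10 µM MG132 for full effect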
#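 TMD8 ABC-DLBCL cells carrying doxycycline-inducible green luciferase fused to IkappaBalpha plus unfused red luciferase were exposed to compounds (up to 46 uM) for 4 hrs at 37C. Activity came from the overlap-corrected green/red luminescence ratio.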
# Starred values were filed as active, the others as inactive; ? = inconclusive; · = no result given.
SMILES,DRD3 antagonist,D1 ag,D1 antag,DRD3 agonist,D1 potentiator,BCR signal inh
Cc1ccccc1Nc1ncnc2c1c(-c1ccccc1)cn2-c1ccc(F)cc1,·,-2.6,-34.0*,-3.2,-3.2,-3.3%
CCCCN1C2CCCC1CC(NC(=O)c1ccccc1Cl)C2 (stereo not given),11.4,2.3,0.6,-9.8,-4.7,3.0%
Cc1cc(/C=C(\C#N)C(=O)NCC2CCCO2)c(C)n1-c1ccc(Cl)cc1 (stereo not given),?,2.6,-35.0*,-65.2,-15.0,-2.7%
O=C(CSc1nnc2sc3ccccc3n12)N1CCN(c2ccccc2)CC1,8.0,-2.5,-59.1*,-3.0,-5.2,?
O=C(Nc1ccc(NC(=O)c2cccs2)cc1)c1ccc(Br)cc1,·,-1.3,-10.2,6.7,-1.1,·
COc1cc(SC)ccc1C(=O)OCC(=O)N1CCN(C(C)=O)CC1,-64.5*,1.3,-17.8,-11.3,-5.5,0.3%
COc1ccc(S(=O)(=O)/N=C2/C=CC(=O)C(C)=C2C)cc1,-13.1,2.6,5.1,7.5,-8.9,-0.2%
COc1cc(/C=C/C(=O)O[C@H]2CC[C@]34C[C@]35CC[C@]3(C)[C@@H]([C@H](C)CCC=C(C)C)CC[C@@]3(C)[C@@H]5CC[C@H]4C2(C)C)ccc1O,·,·,·,11.2,·,·
Cc1ccc(OCc2nc(-c3ccc(C(=O)N4CCN(c5cc(Cl)ccc5C)CC4)cc3)oc2C)cc1,·,5.2,-33.9*,-6.1,-4.8,·
CC(=O)N1CCCc2cc(S(=O)(=O)N3CCCC(C(=O)Nc4cccc(Cl)c4C)C3)ccc21 (stereo not given),·,1.6,-44.1*,-5.7,-5.2,·
O=C(CNC(=O)C(c1ccccc1)c1ccccc1)N/N=C\c1cccc(O)c1,1.5,51.5*,32.4,2.9,-1.2,?
Cc1nc2c(OCc3ccc(C#N)cc3)cccn2c1N(C)Cc1cccs1,80.5,·,·,5.3,·,·
Cc1cccc(N2CCN(C(=O)CNC(=O)C3CCCCC3)CC2)c1C,0.4,8.5,0.5,4.8,-2.0,1.7%
Cc1nc(N2CCN(Cc3ccccc3)CC2)nc2c1C(=O)CC(C)C2 (stereo not given),-60.3*,6.9,-4.3,-0.9,-1.8,4.3%
Cc1noc(Cn2c(=O)c3ccccc3n(CC(=O)Nc3cccc(Cl)c3C)c2=O)n1,·,-1.2,10.2,-21.6,-0.5,·
CN(CCC#N)C(=S)Nc1ccc(F)cc1,1.4,2.5,-30.5*,15.7,-1.7,1.0%
Cc1ccc(C(=O)NC(=S)NNC(=O)c2ccccc2O)cc1,70.6,55.2*,-16.4,10.8,-0.8,?
Cc1cccc(NC(=O)CN2C(=O)CSc3ccc(S(=O)(=O)N4CCCC4)cc32)c1C,·,0.5,-6.4,-9.9,-0.4,·
COc1ccccc1NC(=S)NNC(=O)c1ccccc1,-72.0*,·,·,0.1,·,·
CCn1cc2c(n1)-c1c(oc(C(=O)Nc3ccc(Br)cc3F)c1C)CC2,·,1.6,3.8,2.5,-3.2,·
Cc1ccc2oc(C(Cl)(Cl)Cl)cc(=O)c2c1,6.9,-0.2,5.9,-2.1,0.2,22.4µM*
Cc1sc2nc(C(C)C)nc(SCC(=O)N3CCN(C(=O)c4ccco4)CC3)c2c1C,16.9,1.1,-6.7,27.5,-9.2,-1.8%
CC(C)Nc1nc(Oc2cccc(Cl)c2Cl)cc(C(F)(F)F)n1,9.9,14.4,-32.4*,-0.6,-7.8,23.5%
COc1ccc2c(Cl)c(C(=O)N/N=C3\CCCC(=O)C3)sc2c1,-3.7,44.1*,-17.9,-2.9,-2.9,-0.7%
C=C[C@@H]1c2ccccc2N(S(=O)(=O)c2ccc(C)cc2)[C@H](c2ccc(C(F)(F)F)cc2)C1(C#N)C#N,11.5,1.6,-31.6*,7.3,-3.5,?
SMILES,DRD3 antagonist,D1 ag,D1 antag,DRD3 agonist,D1 potentiator,BCR signal inh
CN(C)c1nc(N/N=C/c2ccccc2O)nc(Nc2ccc(F)cc2)n1,-84.8*,3.8,-18.8,-35.6,4.3,?
CC(CCN1CCN(c2ccc(F)cc2)CC1)c1ccccc1 (stereo not given),-76.4*,7.2,-61.7*,-33.7,-0.4,-2.0%
CCn1c(CN2CCC(C)CC2)nc2cc(NC(=O)COc3ccc(Cl)c(C)c3)ccc21,·,1.6,-4.2,-2.1,0.1,·
COc1ccc(C(=O)NC(=S)N2CCN(c3ccccc3OC)CC2)cc1,-16.2,3.4,-20.9,-3.9,·,?
Nc1ncnc2c1ncn2[C@@H]1O[C@H](C(=O)N2CCC[C@@H]2C(=O)OCc2ccccc2)[C@@H](O)[C@H]1O,8.0,·,·,6.5,·,·
CCCCN(CC)CCCNC(=O)c1c(C)oc2ncnc(N3CCOCC3)c12,·,1.2,-25.1,60.0*,-5.8,·
CCS(=O)(=O)c1ncc(Cl)c(C(=O)Nc2ccc(S(=O)(=O)N3CCCC(C)C3)cc2)n1 (stereo not given),0.0,0.7,-36.0*,-32.7,-11.4,?
Cc1cccc(N2C(=O)N3[C@H](c4ccc(Cl)cc4)[C@@H]4C(=O)N(C5CCCCC5)C(=O)[C@@H]4[C@]3(Cc3ccc(Cl)cc3)C2=O)c1,-7.0,10.6,-40.3*,-2.4,-8.1,2.9%
COc1ccc(-c2oc3ncnc(NCCN4CCOCC4)c3c2-c2ccc(OC)cc2)cc1,-13.2,-0.7,21.0,-0.5,-6.0,-17.8%
Cc1cc(NC(=O)Nc2ccc(Cl)cc2)n(C(C)(C)C)n1,1.3,4.6,-2.4,2.9,-5.7,0.2%
CN(Cc1ccc(OCC(O)CN(C)Cc2ccccc2)cc1)Cc1nccn1C (stereo not given),-1.1,4.6,-14.6,-6.4,4.6,-1.2%
CNc1oc(Cc2cccc3ccccc23)nc1C#N,19.2,0.3,-10.4,5.0,5.7,-3.4%
COc1ccc(OC)c(CCNc2nc3ccccc3c3nc(-c4cccnc4)nn23)c1,·,0.6,6.0,0.1,-3.8,·
Cc1ccnc(NS(=O)(=O)c2ccc(NC(=O)c3cc(=O)c4ccc(C)c(C)c4o3)cc2)n1,·,0.8,8.9,-6.2,-0.6,·
CCOC(=O)c1cc(C#N)c(NCc2ccccc2)nc1C,-17.7,5.4,-42.6*,-5.2,-5.7,?
COC(=O)/C=C1\OCc2c(F)cccc21,-6.0,·,·,2.7,·,·
CCOC(=O)C1=C(COC(=O)CCOc2ccc(OCC)cc2)NC(=O)NC1C (stereo not given),27.6,-0.2,-0.2,6.4,-2.1,?
COc1cccc(CNC(=O)Cn2c(=O)nc(-c3ccccc3F)c3cc(Cl)ccc32)c1,·,-0.9,-18.8,0.6,1.0,·
O=c1cc2nc(-c3cccs3)nc(SCCOc3ccc(Cl)cc3)n2[nH]1,·,6.0,-12.3,-2.3,1.1,·
COc1ccc(C(=O)NCCS(=O)(=O)NCc2ccc(F)cc2)cc1,2.6,2.1,-31.4*,-6.6,-4.8,0.0%
O=C(c1cccc([N+](=O)[O-])c1)N1CCN(C/C=C/c2ccccc2)CC1,-10.6,10.7,-15.5,31.5*,-8.6,0.7%
Cc1ccc(C)c(N2CCN(C(C(=O)NC3CCCC3)C(C)C)CC2)c1 (stereo not given),1.6,·,·,-8.7,·,·

# Source: PubChem (National Center for Advancing Translational Sciences (NCATS))
